Test results as given in PubChem BioAssay (NCI).
“And” between values parts separate entries of the source, which are not always exact repeats. Identical values can stand only once. About 79,000 compounds went through this panel and 15% of them were active in at least one assay; those are over-represented in the sample as a whole. Values without a mark were called inactive. The source made the active and inactive calls. Cut-off read from the data, not from the text of the source: active = growth inhibition above about 70%; inactive = the rest.

What was measured:
[1] = NCI Yeast Anticancer Drug Screen. Data for the rad52 strain (AID 147);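 note: 0% = growth of vehicle-treated control cultures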; conditions: S. cerevisiae rad52 mutant growth inhibition, active compounds read high
Outline: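 Growth of repair-deficient yeast cells was compared between compound-treated and vehicle-treated cultures to give percent inhibition.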

[2] = NCI Yeast Anticancer Drug Screen. Data for the wt1 strain (AID 149);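 note: 0% = growth of vehicle-treated wt1 cultures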; conditions: S. cerevisiae wt1 strain (SPY 50644) growth inhibition, active compounds read high
Outline: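 Yeast wt1 strain exposed to compounds; growth inhibition measured relative to vehicle-treated controls.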

[3] = NCI Yeast Anticancer Drug Screen. Data for the rad50EPP+ strain (AID 151);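 note: 0% = growth of vehicle-treated control cultures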; conditions: S. cerevisiae rad50 mutant strain, active compounds read high
Outline: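 Measured: growth inhibition of rad50EPP+ yeast. Reference: vehicle-treated controls. Screen uses strains with defined genetic alterations in DNA damage repair or cell cycle control.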

[4] = NCI Yeast Anticancer Drug Screen. Data for the mgt1 strain (AID 153); conditions: S. cerevisiae mgt1 mutant growth inhibition, active compounds read high
Outline: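 Compounds were applied to mgt1 mutant yeast, and growth was then compared against vehicle-treated control cultures to give percent inhibition.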

[5] = NCI Yeast Anticancer Drug Screen. Data for the rad50 strain (AID 155);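 note: 0% = growth of vehicle-only cultures of the same strain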; conditions: S. cerevisiae rad50 strain growth inhibition, active compounds read high
Outline: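 Yeast carrying a defined DNA repair defect were exposed to test compounds, and growth was compared with vehicle-treated controls to give percent inhibition.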

[6] = NCI Yeast Anticancer Drug Screen. Data for the mec2-1 strain (AID 157); conditions: S. cerevisiae mec2-1 strain, active compounds read high
Outline: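 Compounds were applied to mec2-1 yeast cells. Their growth was then compared with that of vehicle-treated cultures to give growth inhibition.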

[7] = NCI Yeast Anticancer Drug Screen. Data for the rad14 strain (AID 159);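 note: 0% = growth of vehicle-treated control cultures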; conditions: S. cerevisiae rad14 strain growth inhibition, active compounds read high
Outline: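 Yeast cells carrying a defined DNA-repair defect were exposed to compounds, and growth inhibition was calculated relative to vehicle-treated control cultures.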

[8] = NCI Yeast Anticancer Drug Screen. Data for the sgs1 mgt1 strain (AID 161);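 note: 0% = growth of cultures given vehicle only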; conditions: S. cerevisiae sgs1 mgt1 strain, active compounds read high
Outline: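 This yeast growth screen uses a strain with defined DNA-repair lesions; compound-treated growth is compared with vehicle-treated growth.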

[9] = NCI Yeast Anticancer Drug Screen. Data for the CLN2oe strain (AID 163);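 note: 0% = growth of vehicle-only control cultures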; conditions: S. cerevisiae CLN2oe strain, active compounds read high
Outline: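 Cells of an engineered yeast line with disturbed cell-cycle regulation are treated with compound. Inhibition of growth is then calculated relative to the vehicle-treated reference.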

[10] = NCI Yeast Anticancer Drug Screen. Data for the cln2 rad14 strain (AID 165);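 note: 0% = growth equal to vehicle treated cultures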; conditions: S. cerevisiae cln2 rad14 strain, active compounds read high
Outline: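 Strain: cln2 rad14 yeast, altered in cell cycle control and DNA damage repair. Read-out: growth inhibition vs vehicle.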

[11] = NCI Yeast Anticancer Drug Screen. Data for the bub3 strain (AID 167); conditions: S. cerevisiae bub3 mutant strain, active compounds read high
Outline: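 Compounds were applied to a genetically altered yeast strain carrying a cell-cycle control defect. Growth inhibition was scored against vehicle-treated controls.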

[12] = NCI Yeast Anticancer Drug Screen. Data for the wt2 strain (AID 169);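 note: 0% = growth of vehicle-treated yeast cultures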; conditions: S. cerevisiae wt2 strain growth inhibition, active compounds read high
Outline: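 Growth of compound-treated yeast is measured and expressed as inhibition relative to vehicle-only controls.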

[13] = NCI Yeast Anticancer Drug Screen. Data for the mlh1 strain (AID 171);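 note: 0% = growth of vehicle-treated control cultures of the same strain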; conditions: S. cerevisiae mlh1 strain growth inhibition, active compounds read high
Outline: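 Test agents were incubated with yeast bearing a defined DNA damage repair or cell cycle control alteration; values are growth inhibition normalised to vehicle-treated cultures.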

[14] = NCI Yeast Anticancer Drug Screen. Data for the sgs1 strain (AID 173);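 note: 0% = growth of vehicle-only control cultures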; conditions: S. cerevisiae sgs1 mutant, active compounds read high
Outline: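 Strain with an altered DNA repair or cell cycle pathway exposed to compound. Growth then measured. Value = inhibition versus vehicle control.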

[15] = NCI Yeast Anticancer Drug Screen. Data for the mlh1 rad18 strain (AID 175); conditions: S. cerevisiae mlh1 rad18 strain growth inhibition, active compounds read high
Outline: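 A repair-deficient yeast strain is exposed to test compound, and growth is scored relative to vehicle-treated controls.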

[16] = NCI Yeast Anticancer Drug Screen. Data for the rad18 strain (AID 177); conditions: S. cerevisiae rad18 mutant growth inhibition, active compounds read high
Outline: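 DNA-repair-defective yeast; compound treatment; growth inhibition scored against vehicle.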

[17] = at 5.0 µM (retest, dose inferred, filed as 0.5)
[18] = at 50.0 µM (retest, dose inferred, filed as 5.0)

Q: What does the source list for `C[C@]12CC[C@H](O)CC1=CC[C@@H]1C2CC[C@]2(C)C(=O)NC(=O)CC12` (stereo partly drawn)?
A: growth inhibition ([1]; at 1.2 µM): -27%; growth inhibition ([1]; at 3.7 µM): -23%; growth inhibition ([1]; at 11.0 µM): -17%; growth inhibition ([1]; at 33.0 µM): 58%; growth inhibition ([1]; at 100.0 µM): 85% (active); growth inhibition ([2]; at 1.2 µM): -22%; growth inhibition ([2]; at 3.7 µM): -24%; growth inhibition ([2]; at 11.0 µM): -21%; growth inhibition ([2]; at 33.0 µM): 55%; growth inhibition ([2]; at 100.0 µM): 84% (active); growth inhibition ([3]; at 1.2 µM): -33%; growth inhibition ([3]; at 3.7 µM): -19%; growth inhibition ([3]; at 11.0 µM): 18%; growth inhibition ([3]; at 33.0 µM): 74% (active); growth inhibition ([3]; at 100.0 µM): 93% (active); growth inhibition ([4]; at 1.2 µM): -41%; growth inhibition ([4]; at 3.7 µM): -16%; growth inhibition ([4]; at 11.0 µM): 79% (active); growth inhibition ([4]; at 33.0 µM): 94% (active); growth inhibition ([4]; at 100.0 µM): 96% (active); growth inhibition ([5]; at 1.2 µM): -16%; growth inhibition ([5]; at 3.7 µM): -19%; growth inhibition [5, 17]: -4%; growth inhibition ([5]; at 11.0 µM): -13%; growth inhibition ([5]; at 33.0 µM): 53%; growth inhibition [5, 18]: 69%; growth inhibition ([5]; at 50.0 µM): 82.4% (active); growth inhibition ([5]; at 100.0 µM): 88% (active); growth inhibition ([6]; at 1.2 µM): -23%; growth inhibition ([6]; at 3.7 µM): -24%; growth inhibition [6, 17]: -39%; growth inhibition ([6]; at 11.0 µM): -27%; growth inhibition ([6]; at 33.0 µM): 14%; growth inhibition [6, 18]: 82% (active); growth inhibition ([6]; at 50.0 µM): 77.9% (active); growth inhibition ([6]; at 100.0 µM): 83% (active); growth inhibition ([7]; at 1.2 µM): -50%; growth inhibition ([7]; at 3.7 µM): -50%; growth inhibition ([7]; at 11.0 µM): -38%; growth inhibition ([7]; at 33.0 µM): 64%; growth inhibition ([7]; at 100.0 µM): 87% (active); growth inhibition [8, 17]: 33%; growth inhibition [8, 18]: 94% (active); growth inhibition ([8]; at 50.0 µM): 91.8% (active); growth inhibition ([9]; at 1.2 µM): -36%; growth inhibition ([9]; at 3.7 µM): -45%; growth inhibition ([9]; at 11.0 µM): -48%; growth inhibition ([9]; at 33.0 µM): 67%; growth inhibition ([9]; at 100.0 µM): 91% (active); growth inhibition [10, 17]: 1%; growth inhibition [10, 18]: 80% (active); growth inhibition ([10]; at 50.0 µM): 84.7% (active); growth inhibition ([11]; at 1.2 µM): -23%; growth inhibition ([11]; at 3.7 µM): -15%; growth inhibition [11, 17]: -4%; growth inhibition ([11]; at 11.0 µM): -12%; growth inhibition ([11]; at 33.0 µM): 60%; growth inhibition [11, 18]: 90% (active); growth inhibition ([11]; at 50.0 µM): 80% (active); growth inhibition ([11]; at 100.0 µM): 86% (active); growth inhibition ([12]; at 1.2 µM): -14%; growth inhibition ([12]; at 3.7 µM): 27%; growth inhibition ([12]; at 11.0 µM): 78% (active); growth inhibition ([12]; at 33.0 µM): 94% (active); growth inhibition ([12]; at 100.0 µM): 97% (active); growth inhibition ([13]; at 1.2 µM): -33%; growth inhibition ([13]; at 3.7 µM): -3%; growth inhibition ([13]; at 11.0 µM): 71% (active); growth inhibition ([13]; at 33.0 µM): 94% (active); growth inhibition ([13]; at 100.0 µM): 96% (active); growth inhibition ([14]; at 1.2 µM): 17%; growth inhibition ([14]; at 3.7 µM): 45%; growth inhibition ([14]; at 11.0 µM): 90% (active); growth inhibition ([14]; at 33.0 µM): 96% (active); growth inhibition ([14]; at 100.0 µM): 97% (active); growth inhibition [15, 17]: -25%; growth inhibition [15, 18]: 82% (active); growth inhibition ([15]; at 50.0 µM): 70.3% (active); growth inhibition ([16]; at 1.2 µM): -27%; growth inhibition ([16]; at 3.7 µM): -29%; growth inhibition ([16]; at 11.0 µM): -23%; growth inhibition ([16]; at 33.0 µM): 77% (active); growth inhibition ([16]; at 100.0 µM): 92% (active)

Q: Which growth inhibition ([1]; at 1.2 µM) does the source give for `COC1=C(N)C(=O)c2nc(-c3nc(C(=O)O)c(C)c(-c4ccc(OC)c(OC)c4O)c3N)ccc2C1=O` here?
A: 97% (active)

Q: And the growth inhibition ([1]; at 3.7 µM)?
A: 97% (active)

Q: And the growth inhibition ([1]; at 11.0 µM)?
A: 98% (active)

Q: What about the growth inhibition ([1]; at 33.0 µM) of the same compound?
A: 98% (active)

Q: And the growth inhibition ([1]; at 100.0 µM)?
A: 97% (active)

Q: What about the growth inhibition ([2]; at 1.2 µM) of the same compound?
A: 98% (active)

Q: What about the growth inhibition ([2]; at 3.7 µM) of the same compound?
A: 99% (active)

Q: And the growth inhibition ([2]; at 11.0 µM)?
A: 99% (active)

Q: And the growth inhibition ([2]; at 33.0 µM)?
A: 99% (active)

Q: And the growth inhibition ([2]; at 100.0 µM)?
A: 98% (active)

Q: And the growth inhibition ([3]; at 1.2 µM)?
A: 91% (active)

Q: And the growth inhibition ([3]; at 3.7 µM)?
A: 93% (active)

Q: What about the growth inhibition ([3]; at 11.0 µM) of the same compound?
A: 94% (active)

Q: What about the growth inhibition ([3]; at 33.0 µM) of the same compound?
A: 96% (active)

Q: And the growth inhibition ([3]; at 100.0 µM)?
A: 96% (active)

Q: And the growth inhibition ([4]; at 1.2 µM)?
A: 97% (active)

Q: And the growth inhibition ([4]; at 3.7 µM)?
A: 98% (active)

Q: What about the growth inhibition ([4]; at 11.0 µM) of the same compound?
A: 98% (active)

Q: And the growth inhibition ([4]; at 33.0 µM)?
A: 98% (active)

Q: And the growth inhibition ([4]; at 100.0 µM)?
A: 98% (active)

Q: What about the growth inhibition ([5]; at 1.2 µM) of the same compound?
A: 96% (active)

Q: What about the growth inhibition ([5]; at 3.7 µM) of the same compound?
A: 97% (active)

Q: And the growth inhibition [5, 17]?
A: 96% (active) and 98% (active)

Q: And the growth inhibition ([5]; at 11.0 µM)?
A: 97% (active)

Q: And the growth inhibition ([5]; at 33.0 µM)?
A: 98% (active)

Q: And the growth inhibition [5, 18]?
A: 97% (active) and 98% (active)

Q: And the growth inhibition ([5]; at 50.0 µM)?
A: 93.5% (active) and 92.5% (active)

Q: And the growth inhibition ([5]; at 100.0 µM)?
A: 97% (active)

Q: And the growth inhibition ([6]; at 1.2 µM)?
A: 96% (active)

Q: What about the growth inhibition ([6]; at 3.7 µM) of the same compound?
A: 98% (active)
